Compounds without any hit were thinned out: in the full panel of roughly 83,000, 20% have a hit.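 96-well plates, one dose, 48 hours. Percent growth reported; active if below 10.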 A number with no mark means an inactive call. Activity calls are given as the source filed them.

Our source for the growth values is PubChem BioAssay (NCI).

Common to all, as to assay: NCI-60 one-dose screen, 48 h (100 = growth as untreated, 0 = no growth, -100 = all killed)
Details in all cases: 10 µM unless noted

The subject of test [1] is DU-145 prostate.
Test [2] deals with K-562 leukemia.
The test system of test [3] is MALME-3M melanoma.
In test [4] the test system is MDA-MB-231 breast.
Test [5] relates to RXF 393 renal.
The test system of test [6] is SF-268 CNS.
The subject of test [7] is SF-295 CNS.
Test [8] concerns SF-539 CNS.
Test [9] has as its system UACC-257 melanoma.
Test [10] relates to M14 melanoma.

With `COc1ccccc1NS(=O)(=O)c1cccc(C(=O)Nc2ccc(Br)cc2)c1`, the growth is 52.1% in test [1]; 25.6% in test [2]; 32% in test [3]; 50.6% in test [4]; 57.7% in test [5]; 30.9% in test [6]. Moreover, the growth is 27% in test [7], 64.3% in test [8], 32.9% in [9] and 38.9% in [10].
In the case of `c1ccc(-c2cn3c(ccc4ccccc43)n2)cc1`, the growth was 87.8% in [1]; 20.8% in test [2]; 80.7% in test [3]; 55.8% in test [4]; 86% in [5]; 74.7% in test [6]. The growth in test [7] was 60.2%; in test [8], 62.6%; in test [9], 78.9%; in test [10] it was 32.2%.
Regarding `CCC(=O)Oc1ccc(/C(=C(\C)c2ccccc2)c2ccc(OCCN3CCCCC3)cc2)cc1`, the growth is 91.5% in test [1]; 17.1% in [2]; 79% in test [3]; 91.1% in test [4]; 73.9% in test [5]; 80.3% in test [6]. The growth in [7] was 86.5%; in test [8], 62.2%; in test [9], 72.1%; in test [10] it was 72.3%.
As for `O=C1Nc2cc(-c3ccc(NC(=O)C4CC4)cc3)ccc2/C1=C/c1ccc[nH]1`, the growth in test [1] was 105%; in test [2], 98.4%; in test [3], 98.5%; in [4] it was 99.5%; in [5] it was 108%; in [6] it was 104%. Moreover, the growth in test [7] was 101%; in test [8], 90.7%; in test [9], 116%; in [10] it was 99.3%.
On to `O=[N+]([O-])c1ccc(NC(=S)N/N=C/c2cc3ccccc3n3nnnc23)cc1`, for which the growth in test [1] was 64.1%; in test [2], 12.5%; in test [3], 71.9%; in [4], 61.2%; in test [5], 30.1%; in test [6], 38.3%. For the same compound, the growth is 18.9% in test [7], 9.9% (active) in test [8], 90.2% in test [9] and 75.5% in [10].
As for `COc1ccc(OC)c(-c2cc(-c3ccc(Cl)cc3)c3c(N)c(C(=O)c4ccc(Cl)cc4)sc3n2)c1`, the growth was 107% in test [1]; 118% in test [2]; 89.7% in [3]; 90.4% in test [4]; 115% in test [5]; 100% in [6]. In addition, the growth in test [7] is 99.2%; in test [8], 101%; in [9], 98.2%; in [10], 102%.
`O=S(=O)(Nc1ccc(-n2cnc3cc(-c4ccc(O)cc4)ccc32)cc1)c1ccccc1`: the growth was 105% in [1]; 65.4% in test [2]; 100% in test [3]; 85.1% in [4]; 103% in [5]; 78.4% in test [6]. Besides, the growth in test [7] was 87.9%; in test [8] it was 67.3%; in test [9] it was 106%; in test [10], 85.1%.
In the case of `COc1ccc2[nH]c(O)c(/C=c3/cc4c(c(-c5ccc(F)cc5)n3)=Nc3ccccc3-4)c2c1`, the growth in test [1] is 76.6%; in [2], 23.5%; in test [3] it was 114%; in test [4], 32.2%; in test [5] it was 81.5%; in [6] it was 79.3%. Moreover, the growth in test [7] is 86.9%; in [8], 89.5%; in test [9] it was 113%; in [10], 92.3%.
As for `COc1ccc(NC(N)=NCCCOc2ccc(F)cc2)cc1`, the growth was 48.5% in test [1]; 91.5% in test [2]; 96.6% in test [3]; 93.8% in test [4]; 104% in test [5]; 77.7% in test [6]. In addition, the growth in test [7] was 70.9%; in [8] it was 71.7%; in test [9], 25.4%; in [10] it was 69.1%.
`Nc1n[nH]c2cccc(C#Cc3cccc(C(=O)Nc4cc(CN5CCOCC5)cc(C(F)(F)F)c4)c3)c12`: the growth was 58.9% in test [1]; 4.98% (active) in [2]; 0.564% (active) in test [3]; 19.6% in test [4]; 24% in test [5]; 41.9% in [6]. For the same compound, the growth in test [7] is 54.6%; in test [8], 8.6% (active); in test [9], 33%; in test [10], 6.89% (active).
Regarding `O=C(Nc1ccccc1C(=O)N/N=C(\c1ccccc1)c1ccccn1)c1ccc(F)cc1`, the growth in [1] was 23.5%; in test [2] it was 12.8%; in test [3], 35.6%; in test [4] it was 36.6%; in [5] it was 37.2%; in test [6], 19.2%. The growth in test [7] is 20.9%; in test [8] it was 9.35% (active); in test [9], 2.87% (active); in test [10], -23.3% (active).
Turning to `CNC(=O)c1cc(Cn2nc(C)c(NC(=O)Nc3ccc(Cl)c(C(F)(F)F)c3)c2C)ccn1`, the growth is 101% in test [1]; 112% in [2]; 98.5% in test [3]; 91.8% in test [4]; 102% in test [5]; 98% in test [6]. In addition, the growth in test [7] was 95.5%; in test [8], 94%; in test [9] it was 79%; in test [10], 97.5%.
As for `COc1cc(F)c(/C=C/c2cc(/C=C/c3cc(OC)c(OC)cc3F)on2)cc1OC`, the growth is 88.2% in [1]; 63.3% in test [2]; 69.3% in test [3]; 83% in [4]; 92.8% in test [5]; 86.7% in test [6]. Besides, the growth was 97.7% in test [7], 98% in test [8], 86.3% in [9] and 80.9% in [10].
`CC(Sc1nc2sc3c(c2c(=O)n1-c1ccc(Cl)cc1)CCCC3)C(=O)Nc1nc(-c2ccc(Br)cc2)cs1` (stereo not given): the growth in test [1] was 105%; in [2], 96.5%; in test [3], 95.2%; in test [4], 89.1%; in [5], 101%; in test [6], 93.5%. Besides, the growth in test [7] was 100%; in test [8] it was 107%; in test [9], 93%; in test [10], 94%.
